Compound activity from PubChem.
hcDAF12 agonist – H. contortus DAF-12 nuclear receptor activators, primary screen, cell-based, luminescence, HEK293, lit1-tk-luc reporter. HEK293 hcDAF-12 lit1-tk-luc reporter; 0% DMSO, 100% Δ7-dafachronic acid. activation, % at 6.8 µM. 370,000 compounds, 1.4% hits. AID 652067, 2013;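 active means activation above the mean of all tested compounds plus 3 SD, cut at about 5.5% in these data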
SMARCA2 act – SMARCA2 (BRM) function activators, primary screen, cell-based, luminescence, high throughput. MG213 cells, MMTV-luciferase reporter, dexamethasone, overnight. activation, % at 9.1 µM. 370,000 compounds, 1% hits. AID 652017, 2013; in the data active means activation above about 7.8%
DAX1 inh-1 – DAX1 (NR0B1) inhibitors on StAR promoter, primary screen, cell-based, luminescence, SF-1 (NR5A1), full-length DAX-1 | HEK293T StAR-luciferase reporter, SF-1/DAX-1 repression relief | inhibition, % at 6.8 µM | 370,000 compounds, 1.1% hits | AID 652010, 2013;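 active means inhibition above the mean over all tested compounds plus 3 SD, cut at about 3.6% in these data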;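 further: higher inhibition means more luminescence from relief of DAX-1 repression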
DAX1 inh-2 – DAX1 (NR0B1) inhibitors, primary screen, cell-based, HEK293, Gal4-DAX1, luciferase luminescence | HEK293 Gal4-DAX1 luciferase reporter | 340,000 compounds, 0.99% hits | inhibition, % at 6.75 µM;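 active means inhibition above the mean over all tested compounds plus 3 SD, cut at about 4.2% in these data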;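 further: inhibition shows as a rise in luminescence from relieved DAX1 repression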
ssDAF12 agonist – S. stercoralis DAF-12 nuclear receptor activators, primary screen, cell-based, luminescence, HEK293, GRIP1 co-expression, lit1-tk-luc; 370,000 compounds, 1% hits; Nuclear hormone receptor DAF-12 (Strongyloides stercoralis); HEK293 ssDAF-12/GRIP1 lit1-tk-luc reporter; % of 3 µM dafachronic acid response; activation, % at 6.8 µM; AID 652126, 2013;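 active means activation above the mean over all tested compounds plus 3 SD, cut at about 0.9% in these data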
hgDAF-12 ag – H. glycines DAF-12 receptor agonists, primary screen, cell-based, luminescence, HEK293, GAL4 fusion, UAS-luciferase. Nuclear hormone receptor DAF-12 (Heterodera glycines), GAL4 fusion. HEK293 GAL4-hgDAF12 UAS-luciferase reporter, agonist luminescence; normalized to butyrate control. activation, % at 6.8 µM. 370,000 compounds, 1.8% hits;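 active means activation above a cutoff set at the mean of all screened compounds plus 3 SD, cut at about 10% in these data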
LXR ag – LXR agonists, Gal4 luciferase reporter, confirmation, counter-screen for hcDAF-12 agonist project, cell-based, luminescence, HEK293, H. contortus campaign | shares compounds with hcDAF12 agonist | HEK293 Gal4-LXR tk-luc reporter, 24 h; normalized: DMSO 0%, positive control 100% | activation, % at 6.8 µM | 3,400 tested, under 10 active | AID 743027, 2013;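 active means mean percent activation of the reporter above a cutoff set as the average over tested compounds plus their standard deviation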
Target sequence (P55055 whole entry, looked up, the tested form may be a part): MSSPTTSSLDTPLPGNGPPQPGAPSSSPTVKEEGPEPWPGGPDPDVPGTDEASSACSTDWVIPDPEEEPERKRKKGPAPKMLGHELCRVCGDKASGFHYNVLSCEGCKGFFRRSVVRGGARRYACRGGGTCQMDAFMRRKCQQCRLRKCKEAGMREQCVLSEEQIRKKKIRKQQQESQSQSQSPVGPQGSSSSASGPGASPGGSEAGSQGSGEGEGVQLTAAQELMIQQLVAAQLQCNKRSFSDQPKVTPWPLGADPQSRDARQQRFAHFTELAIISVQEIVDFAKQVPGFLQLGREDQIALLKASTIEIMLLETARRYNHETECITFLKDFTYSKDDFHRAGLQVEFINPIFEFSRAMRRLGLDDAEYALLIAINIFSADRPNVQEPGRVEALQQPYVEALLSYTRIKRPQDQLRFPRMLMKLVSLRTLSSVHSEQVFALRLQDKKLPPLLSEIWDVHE
hcDAF12 ag – H. contortus DAF-12 receptor agonists, confirmation, cell-based, luminescence, HEK293, lit1-tk-luc, triplicate; shares compounds with hcDAF12 agonist; HEK293 hcDAF-12 lit1-tk-luc reporter; % of Δ7-dafachronic acid response; activation, % at 6.8 µM; 3,400 compounds, 61% hits; AID 743032, 2013;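 active means mean activation across triplicate tests above the threshold derived from the earlier primary screen, cut at about 5.5% in these data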
A number is an active result. Shown are actives, neighbours in structure and some others; about 4.8% of the full set was active somewhere.

Results for COc1cccc(-c2cnc(C(O)c3cc(C)c(OC)c(C)c3)[nH]2)c1 (stereo not given) ?
hcDAF12 agonist: inactive; SMARCA2 act: inactive; DAX1 inh-1: inactive; ssDAF12 agonist: inactive; hgDAF-12 ag: inactive

Results for O=C(CCCCCn1c(=S)[nH]c2cc3c(cc2c1=O)OCO3)N1CCN(c2ccccc2)CC1 ?
hcDAF12 agonist: 6.8; SMARCA2 act: inactive; DAX1 inh-1: inactive; DAX1 inh-2: inactive; ssDAF12 agonist: inactive; hgDAF-12 ag: inactive; LXR ag: inactive; hcDAF12 ag: inactive

How did CCN(c1ccccc1)S(=O)(=O)c1ccc(C(=O)OC(C)C(=O)NCCC2=CCCCC2)cc1 (stereo not given) do in these assays?
hcDAF12 agonist: inactive; SMARCA2 act: inactive; DAX1 inh-1: inactive; DAX1 inh-2: inactive; ssDAF12 agonist: inactive; hgDAF-12 ag: inactive

What do the screens show for `O=C(N[C@@H](CO)C(=O)NCc1ccccc1)c1ccc(C(F)(F)F)cc1`?
hcDAF12 agonist: inactive; SMARCA2 act: inactive; DAX1 inh-1: inactive; DAX1 inh-2: inactive; ssDAF12 agonist: inactive; hgDAF-12 ag: inactive

What do the screens show for `COc1ccc(CCNC(=O)c2cc3c(=O)n4ccccc4nc3n(C3CCCCC3)c2=N)cc1`?
hcDAF12 agonist: inactive; SMARCA2 act: inactive; DAX1 inh-1: inactive; DAX1 inh-2: inactive; ssDAF12 agonist: inactive; hgDAF-12 ag: inactive

What do the screens show for `CC1CCCN(CCCNC(=O)c2ccc(NC(=O)C3=CSCCO3)cc2)C1` (stereo not given)?
hcDAF12 agonist: inactive; SMARCA2 act: inactive; DAX1 inh-1: inactive; DAX1 inh-2: inactive; ssDAF12 agonist: inactive; hgDAF-12 ag: inactive

What do the screens show for `COc1ccc(/C=N\n2nnc3ccccc32)cc1`?
hcDAF12 agonist: 9.1; SMARCA2 act: inactive; DAX1 inh-1: 4.2; DAX1 inh-2: inactive; ssDAF12 agonist: 0.9; hgDAF-12 ag: inactive; LXR ag: inactive; hcDAF12 ag: 7.7

Results for CCOc1[nH]n(-c2ccccc2)c(=O)c1C=Nc1ccc(C(=O)OC)cc1 ?
hcDAF12 agonist: 7.6; SMARCA2 act: inactive; DAX1 inh-1: inactive; DAX1 inh-2: inactive; ssDAF12 agonist: inactive; hgDAF-12 ag: inactive; LXR ag: inactive; hcDAF12 ag: inactive

Results for CC(C)c1ccc(-c2cc(C(=O)NN3CCN(C)CC3)c3ccccc3n2)cc1 ?
hcDAF12 agonist: 7.3; SMARCA2 act: inactive; DAX1 inh-1: inactive; DAX1 inh-2: inactive; ssDAF12 agonist: inactive; hgDAF-12 ag: inactive; LXR ag: inactive; hcDAF12 ag: 6.0

What do the screens show for `CCOC(=O)c1ccccc1N/C=C/C(=O)c1ccccc1`?
hcDAF12 agonist: inactive; SMARCA2 act: inactive; DAX1 inh-1: inactive; DAX1 inh-2: inactive; ssDAF12 agonist: inactive; hgDAF-12 ag: inactive

What do the screens show for `c1ccc(COc2ccc(-c3cc4nc(NCc5ccc6c(c5)OCO6)ccn4n3)cc2)cc1`?
hcDAF12 agonist: inactive; SMARCA2 act: inactive; DAX1 inh-1: inactive; ssDAF12 agonist: inactive; hgDAF-12 ag: inactive

How did Cc1nc(NC(=O)CSc2nnc(C3CC3)n2C)sc1C(=O)N(C)C do in these assays?
hcDAF12 agonist: inactive; SMARCA2 act: inactive; DAX1 inh-1: inactive; DAX1 inh-2: inactive; ssDAF12 agonist: inactive; hgDAF-12 ag: inactive

Results for COc1ccc(/C=C/C(=O)C2C(=O)C=C(C)OC2=O)cc1O (stereo not given) ?
hcDAF12 agonist: 12.9; SMARCA2 act: inactive; DAX1 inh-1: inactive; DAX1 inh-2: inactive; ssDAF12 agonist: 1.6; hgDAF-12 ag: inactive; LXR ag: inactive; hcDAF12 ag: inactive

How did C[C@@H]1CN([C@H](C)CO)C(=O)c2cc(NS(=O)(=O)c3ccccc3)ccc2O[C@@H](C)CCCCO[C@@H]1CN(C)Cc1ccc(Cl)c(Cl)c1 do in these assays?
hcDAF12 agonist: 6.7; SMARCA2 act: inactive; DAX1 inh-1: inactive; ssDAF12 agonist: inactive; hgDAF-12 ag: inactive; LXR ag: inactive; hcDAF12 ag: inactive

How did COc1ccc(-c2nc3ccccc3s2)cc1O do in these assays?
hcDAF12 agonist: 12.3; SMARCA2 act: inactive; DAX1 inh-1: inactive; DAX1 inh-2: inactive; ssDAF12 agonist: inactive; hgDAF-12 ag: inactive; LXR ag: inactive; hcDAF12 ag: 13.0

How did Cc1cc(=O)oc(C)c1C(=O)NC12CC3CC(CC(C3)C1)C2 do in these assays?
hcDAF12 agonist: inactive; SMARCA2 act: inactive; DAX1 inh-1: inactive; DAX1 inh-2: inactive; ssDAF12 agonist: inactive; hgDAF-12 ag: inactive

How did COc1ccc(CNC(=O)C(NC(C)=O)C(=O)Nc2ccc(OC)cc2)cc1 (stereo not given) do in these assays?
hcDAF12 agonist: inactive; SMARCA2 act: inactive; DAX1 inh-1: inactive; DAX1 inh-2: inactive; ssDAF12 agonist: inactive; hgDAF-12 ag: inactive

What do the screens show for `COc1cc(Cl)ccc1OCc1cc(C(=O)NC(C)Cc2cnccn2)no1` (stereo not given)?
hcDAF12 agonist: 8.5; SMARCA2 act: inactive; DAX1 inh-1: inactive; DAX1 inh-2: inactive; ssDAF12 agonist: 1.5; hgDAF-12 ag: 13; LXR ag: inactive; hcDAF12 ag: 6.0

Results for C=C1C[C@H](O[C@@H]2O[C@H](CO)[C@@H](O)[C@H](O)[C@H]2O)[C@@H]2[C@H](OC(=O)[C@H]2C)[C@H]2[C@H](C)[C@@H](O)C[C@@H]12 ?
hcDAF12 agonist: inactive; SMARCA2 act: inactive; DAX1 inh-1: inactive; DAX1 inh-2: inactive; ssDAF12 agonist: inactive; hgDAF-12 ag: inactive

Results for CC(=O)c1sc(Nc2nc3cc4c(cc3s2)OCO4)nc1C ?
hcDAF12 agonist: inactive; SMARCA2 act: inactive; DAX1 inh-1: inactive; DAX1 inh-2: inactive; ssDAF12 agonist: inactive; hgDAF-12 ag: inactive

Results for COc1ccc(N=Cc2[nH]c3ccccc3c2O)cc1 ?
hcDAF12 agonist: 12; SMARCA2 act: inactive; DAX1 inh-1: inactive; DAX1 inh-2: inactive; ssDAF12 agonist: inactive; hgDAF-12 ag: inactive; LXR ag: inactive; hcDAF12 ag: 9.6

Results for Cc1c(NC(=O)c2nn3c(C(F)(F)F)cc(-c4ccccc4)nc3c2Cl)c(=O)n(-c2ccccc2)n1C ?
hcDAF12 agonist: 6.8; SMARCA2 act: inactive; DAX1 inh-1: inactive; DAX1 inh-2: inactive; ssDAF12 agonist: inactive; hgDAF-12 ag: inactive; LXR ag: inactive; hcDAF12 ag: inactive
